Experimental data as given in PubChem BioAssay.
Results filed as inconclusive are left out. Activity calls are given as the source filed them.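 Rule for the calls, unless noted: active = inhibition over a set limit, the all-compound mean plus 3 SD, in both replicate runs; inconclusive = over that limit in just one replicate run; inactive = at or under that limit in both runs.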

What was measured:
[1] = reducers of endogenous Her2 protein level, primary screen, SKBR3 breast tumor cells, AlphaScreen, ATP viability (AID 461;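 active = Her2 level under about 52% in both replicate screens, with viability over 70% of control, limit read from the data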;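 for Her2 level: lower value means less Her2 protein in the cells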;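 for viability: percent of carrier control wells set as 100% viability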); details: 18-24 h, measured here: SKBR3 viability, ATP luminescence, at 10 µM
[2] = target: Receptor tyrosine-protein kinase erbB-2 (Homo sapiens) (UniProt P04626); assay: as above; details: 18-24 h, at 10 µM, stronger effect = lower value
[3] = SK-BR-3 cell growth inhibitors, pilot screen, 24 h, human (AID 572;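 active = viability at or below 10% of carrier control in both of two separate runs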;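 note: compound exposure lasted between 18 and 24 h rather than exactly 24 h; 100% = carrier-treated control wells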); details: SK-BR-3 viability, CellTiter-Glo luminescence, at 10 µM, stronger effect = lower value
[4] = HUVEC growth inhibition – cell-based, human, primary screen (AID 575;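 active = viability at or below 30% in both replicate assays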;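 note: 100% = median of untreated cell wells with 0.1% DMSO on each plate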); details: HUVEC proliferation, CellTiter-Glo luminescence, 72 h; at 10 µM; stronger effect = lower value
[5] = growth inhibitors of H69AR lung tumor, primary screen, human, duplicate replicates (AID 580;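 active = viability at or under a set limit in both replicates, limit being median viability minus 3 SD, cut at about 48% in these data, passing the limit was not always enough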;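 note: 100% = mean luminescence of untreated wells and 0% = no signal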); details: H69AR lung tumor cells viability, ATP luminescence, 72 h; at 10 µM; stronger effect = lower value
[6] = reversal of MRP1-mediated doxorubicin resistance, pilot screen, H69AR cells, doxorubicin co-treatment (AID 601;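 active = viability loss from added drug above about 55%, and viability with drug at most 40%, in both replicates, limit read from the data, passing the limit was not always enough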); details: CellTiter-Glo, 72 h, at 10 µM; for differential viability (reversal): stronger effect = higher value
[7] = 384-well plate pilot, post-Golgi transport modulator project, inhibition of yeast transport mutant growth (AID 636; in the data active = inhibition above about 31%); details: absorbance 615 nm, about 18 h, stronger effect = higher value
[8] = growth suppression of yeast trafficking mutant, preliminary HTS, modulators of trafficking downstream of Golgi apparatus project, 1536-format plate, OD 615 nm (AID 637; in the data active = inhibition above about 30%); details: yeast transport mutant growth, absorbance 615 nm, 18 h; stronger effect = higher value
[9] = OD615 S. cerevisiae growth inhibition, permissive medium, pilot counter-assay, permissive growth control for S. cerevisiae lifespan shortening project (AID 705;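 active = growth inhibition above 25% in both replicates, a cutoff set 3 SD above the mean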); details: OD615, 24 h, at 10 µM, stronger effect = higher value
[10] = Restrictive medium S. cerevisiae growth inhibition, OD615, pilot screen of yeast lifespan reduction project, restrictive growth control (AID 706;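 active = growth inhibition above a set limit, 3 SD over mean compound inhibition, in both replicates, cut at about 43% in these data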;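 note: modified DeaD lifespan yeast strain shifted to restrictive glucose medium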); details: OD615, 48 h, at 10 µM, stronger effect = higher value
[11] = viability gain of MRP-1-high H69AR cells under doxorubicin, pilot screen, MRP-1 activator project, CellTiter-Glo, duplicate (AID 807;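 active = viability increase at or above a cutoff of the median across tested compounds plus 3 SD, cut at about 8.5% in these data, passing the limit was not always enough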;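 note: compound pretreatment 18-22 h then 72 h combined with doxorubicin; 0% = doxorubicin alone and 100% = vehicle without doxorubicin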); details: H69AR viability with doxorubicin, CellTiter-Glo luminescence; at 10 µM; stronger effect = higher value
[12] = growth suppression of beta-catenin knockout HCT116, pilot screen, human colon tumor cells (AID 823;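 active = cell viability at or below a set limit in both duplicate runs, the limit being the all-compound median minus 4 SD, cut at about 23% in these data, passing the limit was not always enough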;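 note: 0% = wells killed by 20 µM Hyamine and 100% = untreated DMSO cell wells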); details: CellTiter-Glo, 60 h, at 10 µM, stronger effect = lower value
[13] = growth suppression of PTEN-deleted HCT116, pilot screen, cell-based, HCT116 clonal line, CellTiter-Glo (AID 824;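 active = viability at or below 27.92% in each of two runs, the all-compound median minus 4 SD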;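 note: 0% = 20 µM Hyamine control and 100% = vehicle cell control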); details: 60 h, at 10 µM, stronger effect = lower value
[14] = inhibitors of the yeast RAM network, pilot screen, dse1pr::URA3 reporter, 5-FOA selection (AID 869);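 note: 0% = DMSO wells with no growth and 100% = 10 µM 1-NA-PP1 with full growth; RAM network block rescues cells from 5-FOA so hits raise OD615 growth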; details: S. cerevisiae dse1pr::URA3 5-FOA growth, OD615, 2 d; at 10 µM; stronger effect = higher value; strain carries analog-sensitive mutant Cbk1 kinase
[15] = RAM signaling pathway blockade in yeast – S. cerevisiae, Pdr1DBD-CYC8 efflux-inhibited sensitized strain, primary screen (AID 1298;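 active = RAM network inhibition above 8.4% in each of two replicates, 3 SD over the compound average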;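 note: 0% = DMSO untreated cells without growth and 100% = 10 µM 1-NA-PP1 full growth; higher means more yeast growth rescued from 5-FOA killing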); details: S. cerevisiae cbk1-as DSE1-URA3 strain, 5-FOA growth OD615, 2 d; at 50 µM; stronger effect = higher value
[16] = H69AR cells + 2 uM doxorubicin, measured here: viability with 2 uM doxorubicin, stronger effect = lower value
[17] = H69AR cells, compound alone cytotoxicity

Sequence of Receptor tyrosine-protein kinase erbB-2 (Homo sapiens) (P04626 whole entry, looked up): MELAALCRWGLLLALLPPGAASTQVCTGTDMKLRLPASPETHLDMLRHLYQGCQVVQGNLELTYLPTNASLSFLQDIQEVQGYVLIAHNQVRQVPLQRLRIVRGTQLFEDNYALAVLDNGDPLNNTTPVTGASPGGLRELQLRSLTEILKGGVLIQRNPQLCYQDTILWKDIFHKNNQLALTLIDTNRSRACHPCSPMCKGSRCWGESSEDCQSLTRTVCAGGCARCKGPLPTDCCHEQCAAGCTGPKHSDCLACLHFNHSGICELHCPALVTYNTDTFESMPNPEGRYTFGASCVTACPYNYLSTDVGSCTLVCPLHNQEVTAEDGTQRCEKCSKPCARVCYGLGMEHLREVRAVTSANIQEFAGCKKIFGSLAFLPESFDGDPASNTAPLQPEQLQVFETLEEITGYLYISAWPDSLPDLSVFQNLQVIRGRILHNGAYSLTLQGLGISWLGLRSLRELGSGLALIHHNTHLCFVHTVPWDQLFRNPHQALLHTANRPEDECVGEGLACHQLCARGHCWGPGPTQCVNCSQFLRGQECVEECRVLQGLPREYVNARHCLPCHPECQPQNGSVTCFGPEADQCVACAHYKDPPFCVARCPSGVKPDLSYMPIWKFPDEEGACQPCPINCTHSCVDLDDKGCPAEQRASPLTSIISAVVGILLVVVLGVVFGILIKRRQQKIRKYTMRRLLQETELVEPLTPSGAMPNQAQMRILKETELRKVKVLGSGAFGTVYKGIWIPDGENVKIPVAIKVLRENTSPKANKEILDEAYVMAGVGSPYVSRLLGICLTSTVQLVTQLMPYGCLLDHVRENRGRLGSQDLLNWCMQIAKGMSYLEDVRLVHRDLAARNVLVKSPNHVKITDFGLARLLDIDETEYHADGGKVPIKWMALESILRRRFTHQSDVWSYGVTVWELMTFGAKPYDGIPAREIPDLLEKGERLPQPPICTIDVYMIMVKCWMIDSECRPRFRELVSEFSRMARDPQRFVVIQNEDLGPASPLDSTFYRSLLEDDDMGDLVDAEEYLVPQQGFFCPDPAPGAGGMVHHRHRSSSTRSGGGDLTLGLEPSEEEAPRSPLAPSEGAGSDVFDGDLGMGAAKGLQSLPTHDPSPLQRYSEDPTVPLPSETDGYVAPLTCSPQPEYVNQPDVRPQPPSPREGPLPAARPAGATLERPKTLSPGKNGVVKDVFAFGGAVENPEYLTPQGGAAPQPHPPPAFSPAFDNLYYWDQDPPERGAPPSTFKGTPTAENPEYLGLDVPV

Row | SMILES | viability [1] [%] | Her2 level [2] | viability [3] | viability [4] | viability [5] | differential viability (reversal) ([6]; H69AR cells + 2 uM doxorubicin) | viability [6, 16] [%] | viability [6, 17] [%] | inhibition [7] | inhibition [8] | growth inhibition [9] | growth inhibition [10] | viability increase [11] | viability [12] | viability [13] | inhibition [14] | RAM network inhibition [15]
1 | Cn1c(Cc2ccccc2)nnc1SCC(=O)NC1CCCCC1 | 107 | 94.5% (inactive) | 107% (inactive) | 91.5% (inactive) | 92.5% (inactive) | 12.9% (inactive) | 79.6 | 92.5 | -6.08% (inactive) | 3% (inactive) | 1.09% (inactive) | 10% (inactive) | 0.74% (inactive) | 97.4% (inactive) | 103% (inactive) | 1.4% (inactive) | 1.4% (inactive)
2 | CCCC(=O)Nc1cc(C)c2c(=O)oc3ccccc3c2n1 | 87 | 94.5% (inactive) | 87% (inactive) | 63.6% (inactive) | 77.6% (inactive) | -20.4% (inactive) | 98 | 77.6 | -0.4% (inactive) | 0.33% (inactive) | -11.5% (inactive) | 3.23% (inactive) | -4.74% (inactive) | 82.5% (inactive) | 86.1% (inactive) | 1.65% (inactive) | 8.68% (inactive)
3 | c1ccc(CN2CCN(CCCNc3ccc4nnc(-c5ccccc5)n4n3)CC2)cc1 | 83 | 78.5% (inactive) | 83% (inactive) | 50.2% (inactive) | 86.3% (inactive) | 55.5% (active) | 30.8 | 86.3 | 0.13% (inactive) | -2.17% (inactive) | -8.05% (inactive) | 5.01% (inactive) | -7.78% (inactive) | 50% (inactive) | 55.5% (inactive) | 2.78% (inactive) | 3.65% (inactive)
4 | CCOC(=O)CN(C(=O)c1ccccc1)c1ccccc1C | 93 | 108% (inactive) | 93% (inactive) | 104% (inactive) | 109% (inactive) | 15.2% (inactive) | 94 | 109 | 0.78% (inactive) | -11% (inactive) | -12.9% (inactive) | 6.67% (inactive) | -0.66% (inactive) | 91.8% (inactive) | 94.2% (inactive) | 0.91% (inactive) | 1.96% (inactive)
5 | CCN(CC)C(=O)COc1ccc2oc(C)c(C(=O)OC(C)C)c2c1 | 83 | 104% (inactive) | 83% (inactive) | 91.4% (inactive) | 74.1% (inactive) | -4.69% (inactive) | 78.8 | 74.1 | -1.69% (inactive) | -6% (inactive) | -11.4% (inactive) | -9.19% (inactive) | -6.09% (inactive) | 84.2% (inactive) | 84.8% (inactive) | 1.08% (inactive) | 7.42% (inactive)
6 | Cc1nnc2n(-c3ccc(Cl)cc3)c(=O)c3c4c(sc3n12)CN(C)CC4 | 84 | 98% (inactive) | 84% (inactive) | 103% (inactive) | 91.6% (inactive) | -11.4% (inactive) | 103 | 91.6 | -4.94% (inactive) | -4.1% (inactive) | -4.76% (inactive) | -10.1% (inactive) | -1.73% (inactive) | 112% (inactive) | 93.1% (inactive) | 0.945% (inactive) | 2.13% (inactive)
7 | CC1Cc2nc(SCC(=O)Nc3ccc4c(c3)OCO4)n(-c3ccc(F)cc3)c(=O)c2S1 (stereo not drawn) | 90.5 | 98% (inactive) | 90.5% (inactive) | 79.2% (inactive) | 89.2% (inactive) | 2.12% (inactive) | 87.1 | 89.2 | -5.87% (inactive) | 9.33% (inactive) | -7.17% (inactive) | 5.03% (inactive) | -2.53% (inactive) | 93.6% (inactive) | 86.7% (inactive) | 2% (inactive) | 6.73% (inactive)
8 | CCc1nc2sc(C)c(C)c2c(=O)n1CCO | 106 | 85% (inactive) | 106% (inactive) | 104% (inactive) | 94.7% (inactive) | 4.12% (inactive) | 90.6 | 94.7 | -6.23% (inactive) | -3.67% (inactive) | -1.03% (inactive) | 0.805% (inactive) | -1.82% (inactive) | 104% (inactive) | 102% (inactive) | 0.35% (inactive) | 2.87% (inactive)
9 | O=C1c2ccccc2C(Nc2ccc(F)cc2F)N1CCN1CCOCC1 (stereo not drawn) | 83 | 83% (inactive) | 83% (inactive) | 87.8% (inactive) | 78.2% (inactive) | -3.69% (inactive) | 81.9 | 78.2 | -5.73% (inactive) | 3.17% (inactive) | 0.235% (inactive) | -1.68% (inactive) | -1.58% (inactive) | 98.8% (inactive) | 104% (inactive) | 1.3% (inactive) | 0.93% (inactive)
10 | COCCCNC(=O)CSc1ccc(Cl)cc1 | 94.5 | 85% (inactive) | 94.5% (inactive) | 81.8% (inactive) | 95.3% (inactive) | 3.39% (inactive) | 91.9 | 95.3 | 0% (inactive) | -2.67% (inactive) | 1.36% (inactive) | -6.93% (inactive) | -1.7% (inactive) | 106% (inactive) | 97.8% (inactive) | 2.25% (inactive) | 2.53% (inactive)
11 | CCOc1ccc(S(=O)(=O)n2c(C)nc3ccccc32)cc1 | 93 | 112% (inactive) | 93% (inactive) | 65.8% (inactive) | 71.2% (inactive) | -45.5% (inactive) | 117 | 71.2 | 0.51% (inactive) | 5.67% (inactive) | -11.5% (inactive) | 0.25% (inactive) | 1.02% (inactive) | 98.2% (inactive) | 96.2% (inactive) | 1.31% (inactive) | 1.31% (inactive)
12 | CCCSC1=C(C#N)C(c2cc(OC)ccc2OC)CC(=O)N1 (stereo not drawn) | 93 | 92% (inactive) | 93% (inactive) | 98.3% (inactive) | 89.1% (inactive) | 5.96% (inactive) | 83.1 | 89.1 | -4.4% (inactive) | -0.33% (inactive) | -0.855% (inactive) | -3.12% (inactive) | -0.44% (inactive) | 92.5% (inactive) | 92.9% (inactive) | 1.42% (inactive) | 0.78% (inactive)
13 | Cc1nnc(N2C(=O)C(O)=C(C(=O)c3ccco3)C2c2ccc(F)cc2)s1 (stereo not drawn) | 99 | 98.5% (inactive) | 99% (inactive) | 120% (inactive) | 99.6% (inactive) | 8.77% (inactive) | 90.9 | 99.6 | -3.46% (inactive) | 1.67% (inactive) | -13.9% (inactive) | -28.6% (inactive) | -1.63% (inactive) | 106% (inactive) | 101% (inactive) | 0.21% (inactive) | 0.57% (inactive)
14 | Cc1ccc2oc(=O)c3cnn(CC(=O)NCCC(C)C)c3c2c1 | 84.5 | 102% (inactive) | 84.5% (inactive) | 95.2% (inactive) | 88.1% (inactive) | 15.4% (inactive) | 72.6 | 88.1 | -0.26% (inactive) | -1.67% (inactive) | 2.22% (inactive) | -6.28% (inactive) | -1.72% (inactive) | 105% (inactive) | 100% (inactive) | 1.22% (inactive) | 6.67% (inactive)
15 | CCOC(=O)C1=C(C)NC(=O)NC1c1ccc(Br)s1 (stereo not drawn) | 119 | 102% (inactive) | 119% (inactive) | 103% (inactive) | 108% (inactive) | 24.9% (inactive) | 83.5 | 108 | -6.53% (inactive) | 4.03% (inactive) | -10.5% (inactive) | -15.3% (inactive) | -0.63% (inactive) | 92.8% (inactive) | 89.7% (inactive) | 0.86% (inactive) | 3.71% (inactive)
16 | CC(Oc1ccccc1)C(=O)NC1CC(C)(C)NC(C)(C)C1 (stereo not drawn) | 92 | 92.5% (inactive) | 92% (inactive) | 79.8% (inactive) | 94% (inactive) | 2.97% (inactive) | 91 | 94 | -2.69% (inactive) | -1% (inactive) | -11.8% (inactive) | -2.76% (inactive) | -3.63% (inactive) | 97.1% (inactive) | 96.9% (inactive) | -0.135% (inactive) | 2.18% (inactive)
17 | COc1ccc(OC)c(NC(=O)CSc2nnc(Cc3cccn3C)n2-c2ccc(F)cc2)c1 | 81 | 90% (inactive) | 81% (inactive) | 62.7% (inactive) | 85.6% (inactive) | 7.76% (inactive) | 77.9 | 85.6 | 3.59% (inactive) | 0% (inactive) | 4.57% (inactive) | 16.1% (inactive) | -5.9% (inactive) | 97.1% (inactive) | 92% (inactive) | -0.57% (inactive) | 2.89% (inactive)
18 | O=C(c1cnc2n(c1=O)CCS2)N1CCc2ccccc21 | 99.5 | 83% (inactive) | 99.5% (inactive) | 96% (inactive) | 101% (inactive) | 3.18% (inactive) | 98.1 | 101 | -2.13% (inactive) | 0.16% (inactive) | -3.25% (inactive) | -7.63% (inactive) | 0.01% (inactive) | 97% (inactive) | 102% (inactive) | 1.24% (inactive) | -0.32% (inactive)
19 | Cc1noc(C(=O)Nc2ccc3c(c2)OCO3)c1Cl | 84.5 | 75% (inactive) | 84.5% (inactive) | 51.4% (inactive) | 96.9% (inactive) | -0.25% (inactive) | 97.2 | 96.9 | -4.13% (inactive) | 1.67% (inactive) | -0.74% (inactive) | 6.31% (inactive) | -3.47% (inactive) | 95.9% (inactive) | 89.7% (inactive) | 2.92% (inactive) | 5.2% (inactive)
